Reference: PubChem BioAssay
Values without a mark were called inactive. Calls of active or inactive are those of the source. The rule behind the calls is not given here.

target: L-lactate dehydrogenase (Plasmodium falciparum (isolate CDC / Honduras)) (UniProt Q27743); experiment: PfLDH activity inhibition – cell lysate, 3D7 strain, counter-screen for P. falciparum growth inhibition project (AID 2304);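 note: 0% = vehicle and 100% = reference inhibitor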; conditions: P. falciparum 3D7 crude extract, LDH APAD/NBT absorbance; at 2 µM; active compounds read high
Sequence (Q27743 whole entry, looked up): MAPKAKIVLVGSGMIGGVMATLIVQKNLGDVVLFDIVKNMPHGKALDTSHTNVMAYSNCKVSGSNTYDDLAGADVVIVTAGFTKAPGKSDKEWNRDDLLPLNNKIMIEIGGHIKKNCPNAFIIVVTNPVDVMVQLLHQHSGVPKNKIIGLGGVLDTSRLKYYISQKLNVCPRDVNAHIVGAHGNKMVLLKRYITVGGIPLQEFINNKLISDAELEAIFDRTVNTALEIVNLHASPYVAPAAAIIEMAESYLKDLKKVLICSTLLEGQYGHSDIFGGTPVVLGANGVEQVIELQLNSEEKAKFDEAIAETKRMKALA

SMILES | inhibition [%]
O=[N+]([O-])c1cccc(C=NNc2ccnc3cc(F)ccc23)c1 | -1
COc1cc(N(Cc2ccc(F)cc2)C(=O)c2ccc(-c3ccccc3)cc2)ccc1OCCN1CCCC1 | -4
CCCCNc1c(C(=O)OCC)c(C)nc2c1[nH]c1ccccc12 | 3
COc1ccc(/C=C/C(=O)NCCCCCN2CCC(c3c[nH]c4ccccc34)CC2)cc1O | -5
CCc1cc2c(Sc3nnc(N)s3)ncnc2s1 | -4
CCCc1cc(=O)oc2cc(OC)c(C(=O)CC(C)C)c(OC)c12 | 2
O=C(NOCCOc1ccccc1)c1ccccc1 | -1
CC(c1cccc(S(=O)(=O)NCc2cccc(C(F)(F)F)c2)c1)N1CCC(N2CCCCC2)CC1 (stereo not given) | 2
CC1CCN(c2nc(C(=O)NCCc3ccc(Cl)c(Cl)c3)c(C(C)C)s2)CC1 | 3
OCCN1CCN(Cc2cccc(-c3ccc(-c4nc5ccc(C(F)(F)F)cc5[nH]4)cc3)c2)CC1 | -2
Cc1cnc(-c2ccc(NC(=O)c3coc4ccc(N5C[C@@H](C)N(C)[C@@H](C)C5)cc34)cc2)o1 | 1
CN1CCC(NCc2cccc(-c3cccc(S(=O)(=O)NCc4ccccc4)c3)c2)CC1 | -2
COc1ccc(CNC2CCN(C)CC2)cc1-c1ccc(S(=O)(=O)NC2CCC2)c(C)c1 | 0
CN1CCN(CCCN(Cc2csc(-c3ccc(CNCc4ccccc4)cc3)n2)S(=O)(=O)c2ccccc2Cl)CC1 | -5
Cc1ccc(-c2cccc3c(NC(=O)Nc4ccc5nccc(N6CCN(C)CC6)c5c4)cccc23)cn1 | -7
CCCCCCCCOc1c(OCC)cc(Cc2cnc(N)nc2N)cc1OCC | 3
C=CCN1C(=O)C(C(C)=O)=C(O)C1c1ccccc1 (stereo not given) | -4
O=[N+]([O-])c1cccc(CNCC2CCN(Cc3ccc4ccccc4c3)CC2)c1 | 4
COc1ccc2nccc([C@@H](O)CN3CCC(NC(=O)c4[nH]c5ccccc5c4-c4ccccc4)CC3)c2c1 | 0
OC(CNc1cccc(Cl)c1)Cn1c2ccc(Cl)cc2c2cc(Cl)ccc21 (stereo not given) | 6

SMILES | inhibition [%]
Cc1cc(N[C@@H](Cc2ccccc2)C(=O)Nc2ccccc2)nc(NCCc2cccnc2)n1 | -3
Cc1cccc2[nH]c(-c3cccc(-c4cccc(NC(=O)c5ccoc5)c4)c3)nc12 | -4
CC(C)CCN1CCC(Oc2ccc(NC(=O)c3ccc(F)cc3)cc2Cl)CC1 | 4
Cc1cccc2[nH]c(-c3cccc(-c4cccc(CNCc5cnn(-c6ccccc6)n5)c4)c3)nc12 | 1
CC1(CCc2ccccc2)N=C(Nc2ccc(Cl)cc2)N=C(N)C1c1ccc(Cl)c(Cl)c1 (stereo not given) | -6
Cc1[nH]c(C)c(-c2ccc(OCc3cc(C(F)(F)F)cc(C(F)(F)F)c3)nc2)c(=O)c1Br | -2
O=C1C([N+](=O)[O-])=C(O)c2cccc(F)c21 | 0
Oc1ccc(Cl)cc1Nc1nc(C(F)(F)F)nc2ccccc12 | 5
Cc1ccc2nc(C)n(C3CCN(C(=O)C4(c5ccccc5)CC4)CC3)c2c1 | 7
CCCCCc1ccc(N2C(N)=NC(N)=NC2(C)C)cc1 | -6
O=S(=O)(c1ccc(Cl)cc1Cl)N1CCCCC(c2ccc(C(F)(F)F)cc2)=N1 | 4
O=C(NCc1ccccc1)c1ncn(CCCN2CCC(N3CCCC3)CC2)c1-c1ccc(Cl)c(Cl)c1 | 3
CC[C@H]1CN2CCc3cc(OC)c(OC)cc3[C@@H]2C[C@@H]1CC1=NCCc2c1[nH]c1ccc(OCc3ccccc3)cc21 | -2
CCNc1cc(CCCC(=O)OCC)nc(Nc2ccc(C)cc2)n1 | -4
CN1CCC(NCc2cccc(-c3ccc(S(=O)(=O)NCCc4ccccn4)cc3)c2)CC1 | -1
Clc1ccc(Sc2cncnc2N2CCOCC2)cc1 | -2
Cc1cc2ccc(-c3cccc(CN)c3)cc2nc1N | -6
CC(=O)N1CCN(c2ccc(NC(=O)c3oc(-c4ccccc4)nc3C(F)(F)F)cn2)CC1 | -2
COc1cc(Nc2nccc(N3CCC(NS(=O)(=O)c4ccc(NC(C)=O)cc4)CC3)n2)cc(OC)c1OC | -3
CCNc1cc(-c2cccc(OC)c2)nc(Nc2ccc(F)cc2)n1 | 3

tested on: not listed separately; experiment: inhibition of 3D7 malaria parasite growth – strain 3D7 (AID 2306);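 note: 0% = DMSO wells and 100% = chloroquine plus artemisinin control wells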; conditions: P. falciparum 3D7 erythrocytic growth, LDH absorbance, 72 h; at 2 µM; active compounds read high

SMILES | growth inhibition
O=[N+]([O-])c1cccc(C=NNc2ccnc3cc(F)ccc23)c1 | 100% (active)
COc1cc(N(Cc2ccc(F)cc2)C(=O)c2ccc(-c3ccccc3)cc2)ccc1OCCN1CCCC1 | 93% (active)
CCCCNc1c(C(=O)OCC)c(C)nc2c1[nH]c1ccccc12 | 100% (active)
COc1ccc(/C=C/C(=O)NCCCCCN2CCC(c3c[nH]c4ccccc34)CC2)cc1O | 91% (active)
CCc1cc2c(Sc3nnc(N)s3)ncnc2s1 | 99% (active)
CCCc1cc(=O)oc2cc(OC)c(C(=O)CC(C)C)c(OC)c12 | 81% (active)
O=C(NOCCOc1ccccc1)c1ccccc1 | 98% (active)
CC(c1cccc(S(=O)(=O)NCc2cccc(C(F)(F)F)c2)c1)N1CCC(N2CCCCC2)CC1 (stereo not given) | 99% (active)
CC1CCN(c2nc(C(=O)NCCc3ccc(Cl)c(Cl)c3)c(C(C)C)s2)CC1 | 88% (active)
OCCN1CCN(Cc2cccc(-c3ccc(-c4nc5ccc(C(F)(F)F)cc5[nH]4)cc3)c2)CC1 | 102% (active)
Cc1cnc(-c2ccc(NC(=O)c3coc4ccc(N5C[C@@H](C)N(C)[C@@H](C)C5)cc34)cc2)o1 | 96% (active)
CN1CCC(NCc2cccc(-c3cccc(S(=O)(=O)NCc4ccccc4)c3)c2)CC1 | 100% (active)
COc1ccc(CNC2CCN(C)CC2)cc1-c1ccc(S(=O)(=O)NC2CCC2)c(C)c1 | 101% (active)
CN1CCN(CCCN(Cc2csc(-c3ccc(CNCc4ccccc4)cc3)n2)S(=O)(=O)c2ccccc2Cl)CC1 | 93% (active)
Cc1ccc(-c2cccc3c(NC(=O)Nc4ccc5nccc(N6CCN(C)CC6)c5c4)cccc23)cn1 | 90% (active)
CCCCCCCCOc1c(OCC)cc(Cc2cnc(N)nc2N)cc1OCC | 80% (active)
C=CCN1C(=O)C(C(C)=O)=C(O)C1c1ccccc1 (stereo not given) | 93% (active)
O=[N+]([O-])c1cccc(CNCC2CCN(Cc3ccc4ccccc4c3)CC2)c1 | 100% (active)
COc1ccc2nccc([C@@H](O)CN3CCC(NC(=O)c4[nH]c5ccccc5c4-c4ccccc4)CC3)c2c1 | 96% (active)
OC(CNc1cccc(Cl)c1)Cn1c2ccc(Cl)cc2c2cc(Cl)ccc21 (stereo not given) | 95% (active)

SMILES | growth inhibition
Cc1cc(N[C@@H](Cc2ccccc2)C(=O)Nc2ccccc2)nc(NCCc2cccnc2)n1 | 95% (active)
Cc1cccc2[nH]c(-c3cccc(-c4cccc(NC(=O)c5ccoc5)c4)c3)nc12 | 99% (active)
CC(C)CCN1CCC(Oc2ccc(NC(=O)c3ccc(F)cc3)cc2Cl)CC1 | 98% (active)
Cc1cccc2[nH]c(-c3cccc(-c4cccc(CNCc5cnn(-c6ccccc6)n5)c4)c3)nc12 | 99% (active)
CC1(CCc2ccccc2)N=C(Nc2ccc(Cl)cc2)N=C(N)C1c1ccc(Cl)c(Cl)c1 (stereo not given) | 102% (active)
Cc1[nH]c(C)c(-c2ccc(OCc3cc(C(F)(F)F)cc(C(F)(F)F)c3)nc2)c(=O)c1Br | 98% (active)
O=C1C([N+](=O)[O-])=C(O)c2cccc(F)c21 | 95% (active)
Oc1ccc(Cl)cc1Nc1nc(C(F)(F)F)nc2ccccc12 | 86% (active)
Cc1ccc2nc(C)n(C3CCN(C(=O)C4(c5ccccc5)CC4)CC3)c2c1 | 100% (active)
CCCCCc1ccc(N2C(N)=NC(N)=NC2(C)C)cc1 | 95% (active)
O=S(=O)(c1ccc(Cl)cc1Cl)N1CCCCC(c2ccc(C(F)(F)F)cc2)=N1 | 100% (active)
O=C(NCc1ccccc1)c1ncn(CCCN2CCC(N3CCCC3)CC2)c1-c1ccc(Cl)c(Cl)c1 | 89% (active)
CC[C@H]1CN2CCc3cc(OC)c(OC)cc3[C@@H]2C[C@@H]1CC1=NCCc2c1[nH]c1ccc(OCc3ccccc3)cc21 | 101% (active)
CCNc1cc(CCCC(=O)OCC)nc(Nc2ccc(C)cc2)n1 | 101% (active)
CN1CCC(NCc2cccc(-c3ccc(S(=O)(=O)NCCc4ccccn4)cc3)c2)CC1 | 95% (active)
Clc1ccc(Sc2cncnc2N2CCOCC2)cc1 | 95% (active)
Cc1cc2ccc(-c3cccc(CN)c3)cc2nc1N | 100% (active)
CC(=O)N1CCN(c2ccc(NC(=O)c3oc(-c4ccccc4)nc3C(F)(F)F)cn2)CC1 | 92% (active)
COc1cc(Nc2nccc(N3CCC(NS(=O)(=O)c4ccc(NC(C)=O)cc4)CC3)n2)cc(OC)c1OC | 91% (active)
CCNc1cc(-c2cccc(OC)c2)nc(Nc2ccc(F)cc2)n1 | 87% (active)
